Measurements: PubChem BioAssay (Tox21)
Where “and” joins values, the source holds several entries; their conditions need not be identical. Equal values may be shown once. Records with an inconclusive call do not appear. A call without a number means that no potency is given here. Some compounds were tested as several samples or in several runs, with calls that do not always agree. Calls of active or inactive are those of the source. Calls come from the whole dose curve; as a rule, active = well fitted activation curve with a large enough effect in the repeat runs; inconclusive = weak or mixed curves; inactive = flat fitted curve, though single readings scatter.
Potency is the fitted concentration of half-maximal effect.

Assay: A CellTox Green Cytotoxicity Assay to monitor cytotoxicity in HepG2 cells - 32 hour (AID 1224883); note: nearly all actives have a fitted effect of over 50% in size
Conditions: CellTox Green fluorescence; series mostly up to 76.8 µM; cytotoxicity increase: at the top concentration
Method in brief: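 HepG2 cells, 600/well, preincubated 5 h with CellTox Green dye, then exposed to Tox21 compounds in DMSO at 37 C for up to 40 h. Dead-cell DNA fluorescence read at the indicated time point.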
With `CC1=C(/C=C/C(C)=C/C=C/C(C)=C/CO)C(C)(C)CCC1` the “cytotoxicity increase” value was 2.96% (inactive).
For `NCc1cccc(CN)c1`, the Potency was “inactive”.
With `CN(C)c1cccc(O)c1` the “cytotoxicity increase” value was 3.36% (inactive).
With `OCC1CCCO1` (stereo not drawn) the Potency was “inactive”.
With `CCCCC(CC)C(=O)OCCOCCOCCOC(=O)C(CC)CCCC` (stereo not drawn) the Potency was “inactive”.
With `O=S(=O)(O)CCS` the Potency was “inactive”.
For `Oc1ccc2ccccc2c1`, the “cytotoxicity increase” value was -12% (inactive).
With `Cc1ccc(C(=O)O)o1` the Potency was “inactive”.
In the case of `ClC1=C(Cl)C(Cl)(Cl)C(Cl)=C1Cl`, the “cytotoxicity increase” value is reported as 18.5% (inactive).
In the case of `OC[C@@H](O)[C@H](O)[C@H](O)[C@@H](O)CO`, the Potency is reported as “inactive”.
With `CCOC(=O)/C=C\C(=O)OCC` the “cytotoxicity increase” value was -7.15% (inactive).
In the case of `CC1=CC[C@H]2C[C@@H]1C2(C)C`, the “cytotoxicity increase” value is reported as -18.2% (inactive).
In the case of `O=C(c1ccc(O)cc1)c1ccc(O)cc1O`, the Potency is reported as “inactive”.
With `CCc1ccccc1O` the Potency was “inactive”.
With `COCC(C)O` (stereo not drawn) the Potency was “inactive”.
For `CCCCCCOC(C)=O`, the Potency was “inactive”.
With `CC(C)n1c(/C=C/[C@@H](O)C[C@@H](O)CC(=O)O)c(-c2ccc(F)cc2)c2ccccc21` the Potency was 4.36 µM (active) and 9.52 µM (active).
For `c1ccc2ccccc2c1`, the Potency was “inactive”.
With `CC(C)(C)C1CCC(O)CC1` (stereo not drawn) the Potency was “inactive”.
For `O=S(=O)(O)c1cc(S(=O)(=O)O)c2c(N=Nc3ccccc3)c(O)ccc2c1`, the Potency was “inactive”.
In the case of `Cn1c([N+](=O)[O-])cnc1COC(N)=O`, the Potency is reported as “inactive”.
With `CCCCCCCCC` the “cytotoxicity increase” value was -3.11% (inactive).
In the case of `Cc1ccc(N)c(S(=O)(=O)O)c1`, the Potency is reported as “inactive”.
In the case of `C=C(C)C(=O)OCCCCCC`, the Potency is reported as “inactive”.
For `Oc1c(Cl)cc(Cl)c(Cl)c1Cl`, the Potency was “inactive”.
With `Cc1cc(O)c2c(c1)C(=O)c1cc(O)cc(O)c1C2=O` the Potency was “inactive”.
In the case of `Nc1c(S(=O)(=O)O)cc(Br)c2c1C(=O)c1ccccc1C2=O`, the Potency is reported as “inactive”.
With `C=C(C)C(=O)OCC(CC)(COC(=O)C(=C)C)COC(=O)C(=C)C` the Potency was “inactive and 42.9 µM (active)”.
In the case of `Nc1cc(-c2ccncc2)c[nH]c1=O`, the Potency is reported as “inactive”.
With `CS(=O)(=O)Nc1ccc([N+](=O)[O-])cc1Oc1ccccc1` the Potency was “inactive”.
In the case of `CCCCC(CC)COC(=O)CCCCCCCC(=O)OCC(CC)CCCC` (stereo not drawn), the Potency is reported as 49 µM (active).
For `CN(C)c1ccc(C(=N)c2ccc(N(C)C)cc2)cc1`, the Potency was 4.84 µM (active) and 18.8 µM (active).
In the case of `CCCCCCC(C)(C)S`, the Potency is reported as “inactive”.
In the case of `CCOC(=O)C1OC1c1ccccc1` (stereo not drawn), the Potency is reported as “inactive”.
With `Clc1ccc(Cl)c(Cl)c1Cl` the Potency was “inactive”.
For `CNC[C@H](O)[C@@H](O)[C@H](O)[C@H](O)CO`, the Potency was “inactive”.
For `C=C(C)C(=O)OCCC[Si](OC)(OC)OC`, the Potency was “inactive”.
For `CCCCC(CC)COC(=O)/C=C\C(=O)OCC(CC)CCCC` (stereo not drawn), the Potency was “inactive”.
